Measurements as given in paper PMC13494018.
Unmarked numbers belong to inactive results. How the calls were made is not given here.

B1: design_623_6e2e8b1f-5d9a-4413-9869-27a184816b12_2207_dldesign_0_cycle1_af2pred (protein)
chain: NPKVEELREEVRRLIAELARAGVAGTPEIAATVGAAIEQALKLLGESRETGEESLKEAIKIVKEALKAAA
CD276, Q5ZPR3
CD276, Q5ZPR3, sequence (Q5ZPR3 whole entry): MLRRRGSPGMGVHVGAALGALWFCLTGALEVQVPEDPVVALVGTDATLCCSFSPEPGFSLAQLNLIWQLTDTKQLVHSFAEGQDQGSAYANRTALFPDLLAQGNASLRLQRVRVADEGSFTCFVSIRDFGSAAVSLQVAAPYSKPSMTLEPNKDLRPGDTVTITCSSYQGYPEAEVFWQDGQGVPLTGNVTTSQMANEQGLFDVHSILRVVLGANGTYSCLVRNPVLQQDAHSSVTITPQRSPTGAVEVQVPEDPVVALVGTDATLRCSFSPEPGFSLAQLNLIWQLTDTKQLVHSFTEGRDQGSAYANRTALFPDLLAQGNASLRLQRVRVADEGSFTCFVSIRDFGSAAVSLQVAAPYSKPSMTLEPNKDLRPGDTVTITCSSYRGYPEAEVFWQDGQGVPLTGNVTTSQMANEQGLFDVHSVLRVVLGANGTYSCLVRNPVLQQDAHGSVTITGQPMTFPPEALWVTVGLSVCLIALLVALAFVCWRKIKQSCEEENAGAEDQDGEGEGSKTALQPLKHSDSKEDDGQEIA
  binding in a display sort: not found

B2: design_623_6e2e8b1f-5d9a-4413-9869-27a184816b12_2213_dldesign_0_cycle1_af2pred (protein)
chain: AVEELLAKAKEYAAKLKELADDLEAAKALATEKREDIGQVIMAAAIVAATESPEVAARAREVQRHAWSLQR
CD276, Q5ZPR3
  binding in a display sort: not found

B3: design_623_6e2e8b1f-5d9a-4413-9869-27a184816b12_2491_dldesign_0_cycle1_af2pred (protein)
chain: TAKALAAAVEKAKELAAIVAEVQGDGAFGAAMVNTLANYAAAAGVPQALVDRARAAAKEALASADGAKVALAELKALAAEFKAA
CD276, Q5ZPR3
  binding in a display sort: not found

B4: design_376_bf9d4634-8475-4fdb-a175-1db49a23bdcd_69_dldesign_0_cycle1_af2pred (protein)
chain: ANKEEVDAAADAISEAFRLAREYVLKEGLDPKEVANKLIQGLDDIEYGLALGEELEKDPASAEAGKALKKAAELLAKI
VTCN1, Q7Z7D3
VTCN1, Q7Z7D3, sequence (Q7Z7D3 whole entry): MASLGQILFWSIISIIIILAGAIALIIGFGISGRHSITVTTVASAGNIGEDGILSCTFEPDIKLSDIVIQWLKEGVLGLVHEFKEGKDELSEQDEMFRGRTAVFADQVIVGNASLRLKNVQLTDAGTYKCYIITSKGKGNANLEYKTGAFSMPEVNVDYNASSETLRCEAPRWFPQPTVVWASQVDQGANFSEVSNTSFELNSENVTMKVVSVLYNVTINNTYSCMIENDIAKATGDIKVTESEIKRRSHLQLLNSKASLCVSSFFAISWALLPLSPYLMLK
  binding in a display sort: not found

B5: design_376_bf9d4634-8475-4fdb-a175-1db49a23bdcd_110_dldesign_0_cycle1_af2pred (protein)
chain: VEELVEKVKKETAKKVWESTDLSAEEKEKVADELEALAKELAKISPEAAKAAKKAAAVVKRFAEDEKKAE
VTCN1, Q7Z7D3
  binding in a display sort: not found

B6: design_376_bf9d4634-8475-4fdb-a175-1db49a23bdcd_131_dldesign_0_cycle1_af2pred (protein)
chain: DLEEELKKLIEKALKGNLEEALKALDEAVKLVEEKLSKTTADTAKEIAKAGKENAKKAETEEEARKNIAKALKTIKRIALLDAE
VTCN1, Q7Z7D3
  binding in a display sort: not found

B7: design_376_bf9d4634-8475-4fdb-a175-1db49a23bdcd_214_dldesign_0_cycle1_af2pred (protein)
chain: MELLKEAEKYAKEAKEYAEKALKEPEKAEEYVKKAAEYVAKLYELAAEAYRLDKELGKKAKKLAKEARKEVKEKYKEAKK
VTCN1, Q7Z7D3
  binding in a display sort: not found

B8: design_376_bf9d4634-8475-4fdb-a175-1db49a23bdcd_232_dldesign_0_cycle1_af2pred (protein)
chain: EKEKLEKIVEEIKKYVEEAKELAKGDISSQSKAVSLLHKAFSLAGKAIGKEAKELEDKMLNAETMEEAVKIGEELYEKFSKIAKA
VTCN1, Q7Z7D3
  binding in a display sort: not found

B9: design_376_bf9d4634-8475-4fdb-a175-1db49a23bdcd_302_dldesign_0_cycle1_af2pred (protein)
chain: GEAEKEKLKKEIYKLYREERKKVAEAIKKGKEEGKEALEKAEKALEEKAKEAAKYPEAAQLALQYKEALKEYYEMASK
VTCN1, Q7Z7D3
  binding in a display sort: not found

B10: design_376_bf9d4634-8475-4fdb-a175-1db49a23bdcd_370_dldesign_0_cycle1_af2pred (protein)
chain: SLGKKLSEALRKAVRAARKAVEYMKAGDEENAEKYYKEAKEYAKELPEDVRNFVLNTMEKKIEEAKKEYA
VTCN1, Q7Z7D3
  binding in a display sort: not found

B11: design_376_bf9d4634-8475-4fdb-a175-1db49a23bdcd_377_dldesign_0_cycle1_af2pred (protein)
chain: GEEVEKLYKELIKAGKEADKALELAVKIGKVDSETLQILGEASIYADNPELAKGLAERDPEKAKERIKETKKAVEEVKKLYKEYK
VTCN1, Q7Z7D3
  binding in a display sort: not found

B12: design_376_bf9d4634-8475-4fdb-a175-1db49a23bdcd_425_dldesign_0_cycle1_af2pred (protein)
chain: DEEDEKNLEKVKRIYERAKELAKEGLEAIKKGTSKTKALYGAAKLERAAEAAKAASGGKHKEEMKKIAEESKKLAKELEEASKTY
VTCN1, Q7Z7D3
  binding in a display sort: not found

B13: design_376_bf9d4634-8475-4fdb-a175-1db49a23bdcd_487_dldesign_0_cycle1_af2pred (protein)
chain: DIKEELKKLAEEVKKLAKEVAELSKKDKEEAKVKAEEAEKLAEKALELAVKAIKEDEEAREVAHEAITEAFYALSVADAAK
VTCN1, Q7Z7D3
  binding in a display sort: not found

B14: design_376_bf9d4634-8475-4fdb-a175-1db49a23bdcd_502_dldesign_0_cycle1_af2pred (protein)
chain: GKKEKALKELEKLKKEAEELEEEGKKAGPKAYQEAGSMLIKIESALSAAKKGDEEEAEKAAKKAKEAYEKGKEKVTKLIKEEKAKKE
VTCN1, Q7Z7D3
  binding in a display sort: not found

B15: design_376_bf9d4634-8475-4fdb-a175-1db49a23bdcd_538_dldesign_0_cycle1_af2pred (protein)
chain: EAAELAALKAAGKAMAAVVKAADPALGAKVAATVEAGAKGTPAEFKKALQDAIGAVLLENPEAGRAAAKAAKDTYKAAKAA
VTCN1, Q7Z7D3
  binding in a display sort: not found

B16: design_376_bf9d4634-8475-4fdb-a175-1db49a23bdcd_541_dldesign_0_cycle1_af2pred (protein)
chain: EEEAKKLVEKAKEKLKKAKETAKNGTAEEAAKTAKEVFKEAREYGKKLKKKGYDEEYVKKIAEYAHEAAEIYAEESNKV
VTCN1, Q7Z7D3
  binding in a display sort: not found

B17: design_376_bf9d4634-8475-4fdb-a175-1db49a23bdcd_604_dldesign_0_cycle1_af2pred (protein)
chain: SVAAITAHAEALARKAVADPANAAAYLSEARDYVLTNGDAEALRAAADVLRALGAKAPGGAAFAAAARILERAAEDIEKA
VTCN1, Q7Z7D3
  binding in a display sort: not found

B18: design_376_bf9d4634-8475-4fdb-a175-1db49a23bdcd_661_dldesign_0_cycle1_af2pred (protein)
chain: SENIKKLSDARNEAIKYLREAVKLAGEEIKEEAAKAIELIGDLEKIPEALEEIEKAIKLAEKVENAEEVKKLLKKAKESAEEALKLS
VTCN1, Q7Z7D3
  binding in a display sort: not found

B19: design_376_bf9d4634-8475-4fdb-a175-1db49a23bdcd_737_dldesign_0_cycle1_af2pred (protein)
chain: MAREKQIKLYGESLLEIAIESAVAAIKKYEDAYKIIKELSEKRAKKAEEAGDKEMGEKIKKIGKEIAELAEKDKEKALEYAKKL
VTCN1, Q7Z7D3
  binding in a display sort: not found

B20: design_376_bf9d4634-8475-4fdb-a175-1db49a23bdcd_746_dldesign_0_cycle1_af2pred (protein)
chain: MEKAEEMGERLIEAVKESPEKAREVAEEMVRRAKEGDVEEAAAIAQAVAEAYAVAVKENKEAAEIVREALREVQEIGRKKR
VTCN1, Q7Z7D3
  binding in a display sort: not found

B21: design_376_bf9d4634-8475-4fdb-a175-1db49a23bdcd_800_dldesign_0_cycle1_af2pred (protein)
chain: AKAELEKLKKEAAKHRQEMYFYGKASAKLGPKYKAEYEEHYAKALEAAKKIKELDPEEGKKYEEIVLKTKKRLEKEL
VTCN1, Q7Z7D3
  binding in a display sort: not found

B22: design_376_bf9d4634-8475-4fdb-a175-1db49a23bdcd_869_dldesign_0_cycle1_af2pred (protein)
chain: REAALAAGAARLEAALAASPAAPAAAAALRAALEAGADAADVILAVQDVLAEAGAAKEDLSAAAKAAAEAVRLYS
VTCN1, Q7Z7D3
  binding in a display sort: not found

B23: design_376_bf9d4634-8475-4fdb-a175-1db49a23bdcd_888_dldesign_0_cycle1_af2pred (protein)
chain: GVVEKAKKISEAVRAEHKAKATTKLAKADPSQAAAAKAAAEEAKKAAEKAEEADKETAKAAKAAGKEAEAAAKA
VTCN1, Q7Z7D3
  binding in a display sort: not found

B24: design_376_bf9d4634-8475-4fdb-a175-1db49a23bdcd_1019_dldesign_0_cycle1_af2pred (protein)
chain: ILKEFAKLVSEAIKKATKADGLNGADIVWKEAEKSFKEVKEALKKGEEEAKKALEKAKERLEKAVEEAKKRGEA
VTCN1, Q7Z7D3
  binding in a display sort: not found

B25: design_376_bf9d4634-8475-4fdb-a175-1db49a23bdcd_1020_dldesign_0_cycle1_af2pred (protein)
chain: MGKKIHDVVKKAAEEARKAAEKAGADGELVRKAAYTAGWYYIAGDEEEAKKIVELAKKAEPKFAKTVEELMKKALEAAKKALEE
VTCN1, Q7Z7D3
  binding in a display sort: not found

B26: design_376_bf9d4634-8475-4fdb-a175-1db49a23bdcd_1125_dldesign_0_cycle1_af2pred (protein)
chain: VEEAAKKAKEKVKEVAEKATKEAPETADIAKALAENAEKKIDELAKKGAPKEALEKAAEKAIKTIKAVKKSALELK
VTCN1, Q7Z7D3
  binding in a display sort: not found

B27: design_376_bf9d4634-8475-4fdb-a175-1db49a23bdcd_1182_dldesign_0_cycle1_af2pred (protein)
chain: EEEEKQKVKEEAAKNVEEAVEAAGELIAKHPELREKAYKLRKEAIRLSQEAGKAAEKDLEEGKKYLEESKEKVKEIKKLAEE
VTCN1, Q7Z7D3
  binding in a display sort: not found

B28: design_376_bf9d4634-8475-4fdb-a175-1db49a23bdcd_1192_dldesign_0_cycle1_af2pred (protein)
chain: GTEKTKKISDHLRKAVSAAKKAVAIAKKAGIGEEMQKTFSELRDAVVDGDLEKAKEYAKKLLELGKKVPEAYEYAKEAAEEALKAVE
VTCN1, Q7Z7D3
  binding in a display sort: not found

B29: design_376_bf9d4634-8475-4fdb-a175-1db49a23bdcd_1228_dldesign_0_cycle1_af2pred (protein)
chain: DAALKALATKLQEEGLAWADKAYEAMQIIDPKEAPKVASDILRDFARANKLYAEDPAKGAAALAAARAKVEAIVALAKKVS
VTCN1, Q7Z7D3
  binding in a display sort: not found

B30: design_376_bf9d4634-8475-4fdb-a175-1db49a23bdcd_1294_dldesign_0_cycle1_af2pred (protein)
chain: SVKENTKEAAKKLEEKYGAEFAKIGPEYAAKMAAAAKEAAKKPTSADAIILMRDAYDELKKEADAALAAA
VTCN1, Q7Z7D3
  binding in a display sort: not found

B31: design_376_bf9d4634-8475-4fdb-a175-1db49a23bdcd_1330_dldesign_0_cycle1_af2pred (protein)
chain: AVEEKLKEYTKKAEEYIEKLEKLDPEKAKELRKELEEAKKLTPEEALKKVKEIAAKASEAYYQAKAEEDAKK
VTCN1, Q7Z7D3
  binding in a display sort: not found

B32: design_376_bf9d4634-8475-4fdb-a175-1db49a23bdcd_1417_dldesign_0_cycle1_af2pred (protein)
chain: MEEDEKKVEEVKKRGKEVAEKAKKSTPEEAEELRKEFTRYAAEVGGKASPEARNKIQEIRAEANGEIALAIIKKK
VTCN1, Q7Z7D3
  binding in a display sort: not found

B33: design_376_bf9d4634-8475-4fdb-a175-1db49a23bdcd_1553_dldesign_0_cycle1_af2pred (protein)
chain: HEEAEKAIEKAKEYFKELVKELEKLDPKAGAKMKELAEKGKKVLERMKEYSPEDVKETAESIMKGAEKEFEKLKKEAEA
VTCN1, Q7Z7D3
  binding in a display sort: not found

B34: design_376_bf9d4634-8475-4fdb-a175-1db49a23bdcd_1567_dldesign_0_cycle1_af2pred (protein)
chain: SAEEEIKKKAKELEKAGAAALFELADASKEEAPKYAAKIDKAIADLKALGKAATPELGKELFAKADKLQATRDRIMEDIES
VTCN1, Q7Z7D3
  binding in a display sort: not found

B35: design_376_bf9d4634-8475-4fdb-a175-1db49a23bdcd_1609_dldesign_0_cycle1_af2pred (protein)
chain: AKEEARELAEKAYEAAKSTSEDLREDVEKDGIGPKAVKSISDNMIEWIEKVHEEVKVDEEAHKIAEEAIKYAKEEGEKNIELAKKR
VTCN1, Q7Z7D3
  binding in a display sort: not found

B36: design_376_bf9d4634-8475-4fdb-a175-1db49a23bdcd_1727_dldesign_0_cycle1_af2pred (protein)
chain: STEEAIKKALEMAEKIAKATPETGAEATKIRDELLEYIAEFAEKGTVEGTKAVAEALREQAEKASPEAAKSLRAAARFAEALAKAKA
VTCN1, Q7Z7D3
  binding in a display sort: not found

B37: design_376_bf9d4634-8475-4fdb-a175-1db49a23bdcd_1797_dldesign_0_cycle1_af2pred (protein)
chain: AADEAKAKAKAALDAAAAAAAKVDPKKAPEVKARAAKAKATLDKLYADFKDDPEIATEVANIFLKGAEALLKEIKAA
VTCN1, Q7Z7D3
  binding in a display sort: not found

B38: design_376_bf9d4634-8475-4fdb-a175-1db49a23bdcd_1821_dldesign_0_cycle1_af2pred (protein)
chain: SNVKEANKKIDEATKLLVDARKAVYEKGKAAGPEVAAGAQKIIAGAVRGDVAPALADTPEVAALAKQMQAALDKAEKLENEAVKLLS
VTCN1, Q7Z7D3
  binding in a display sort: not found
